Test results reported in PubChem BioAssay AID2547 (National Center for Advancing Translational Sciences (NCATS), 2010).
The list shows a part of the results. A call without a number means that no potency is given here. Records with an inconclusive call do not appear. The source made the active and inactive calls. The call rests on the fitted dose curve; in most records, active means well fitted inhibition curve with a large enough effect; inconclusive means small, poorly fitted or top-dose-only effect; inactive means flat fitted curve, though single readings scatter.

test: Secondary Assay for Inhibitors of Human Galactokinase (GALK): HEK-293 Cell Viability Assay; details: HEK-293 viability, ATP luminescence (CellTiter-Glo), 24/48 h; series mostly up to 46.1 µM
Protocol: NIH Molecular Libraries Probe Production Centers Network [MLPCN] NIH Chemical Genomics Center [NCGC] MLPCN Grant: R03 MH085689-01 Assay Submitter (PI): Kent Lai (University of Utah School of Medicine, 50 N Mario Capecchi Drive, Salt Lake City, UT 84132) NCGC Assay Overview Cytotoxicity of the active compounds in the GALK qHTS screen (AID 1868) was assessed using the CellTiter-Glo Luminescent Cell Viability Assay kit (Promega, USA) in the HEK-293 (ATCC) cell line. CellTiter-Glo measures the intracellular ATP present in metabolically active cells using Ultra-Glo as the luciferase to detect ATP levels. In brief, the luciferase in the buffer catalyzes the oxidation of luciferin to oxyluciferin and light which is dependent on ATP. […] Wells treated with various concentrations of cycloheximide (Sigma) and DMSO, and wells with media alone were used as positive and negative controls, respectively. […] [1] http://www.promega.com/tbs/tb288/tb288.pdf
NCGC Assay Protocol Summary: HEK-293 cells were grown in a flask up to 80% confluence. Cells were trypsinized, washed, and resuspended in MEM Eagle + 10% FBS + 1% pen-strep media at a concentration of 120 cells/uL. Five uL/well of cell solution was dispensed into a 1536-well assay plates (Greiner, solid white medium-binding plates) with Aurora Discovery BioRAPTR Flying Reagent Dispenser (FRD; Beckton-Dickenson). Cells were pre-incubated at 37 degree Celsius, 5% CO2 for four hours. Compound and control solutions (23nL) were then transferred to the assay plate using the Kalypsys 1536-pin tool. Assay plates were re- incubated at 37 degree Celsius, 5% CO2. After 24 or 48 hours, five uL of CellTiter Glo detection reagent was added. Luminescence signal was read with Perkin Elmer ViewLux plate reader after 30 min room temperature incubation.
Potency means the concentration at half of the fitted maximal effect.

With N#C/C(=C(/O)Cc1cccc2ccccc12)c1nc2ccccc2s1 as the compound, how does the Potency read?
Its Potency is “inactive”.

Which Potency does the source give for CCOC(=O)c1c(C)[nH]c2c1-c1ccccc1C(=O)C2=O here?
The Potency was 11.2 µM (active).

Which Potency does the source give for O=C1CCCC2=C1[C@@]1(CCC(c3ccccc3)C1)N=C(Nc1nc3ccccc3o1)N2 (some centres undefined) here?
The Potency was “inactive”.

Which Potency does the source give for COc1cccc2cc(-c3cc(=O)oc4cc(C)c(O)cc34)oc12 here?
The Potency was “inactive”.

For O=C1Nc2ccc([N+](=O)[O-])cc2C1=Nc1cccc(CO)c1, which Potency is on record?
The Potency was “inactive”.

Which Potency does the source give for N#Cc1c(N2CCCCC2)nc(N)c2c(N)nc(SCC(=O)O)cc12 here?
Its Potency is “inactive”.

For CCS(=O)(=O)C1=NSC2=NC(=O)/C(=C\c3ccc(OS(=O)(=O)c4ccccc4)cc3)C(=N)N21, which Potency is on record?
Its Potency is “inactive”.

Which Potency does the source give for Oc1c(Cl)cc(Cl)c(Cl)c1Cc1c(O)c(Cl)cc(Cl)c1Cl here?
The Potency was 7.91 µM (active).

Which Potency does the source give for O=C(Nc1nnc(S(=O)(=O)N2CCOCC2)s1)c1cccc(Br)c1 here?
The Potency was “inactive”.
